Active and inactive are the calls of the source. How the source made its calls: active means hit-call score of the fitted dose curve at least 0.9, where 1 is the maximum; inactive means score below 0.9.
Assay: BSK_4H_Eotaxin3: BioMAP Diversity Plus: 4H Assay for Eotaxin 3 Biomarker Activity (AID 2283000)
Settings: primary human endothelial cells (HUVEC); actives raise or lower the signal
Experimental: BSK_4H is a cell-based, multiplexed-readout assay that uses umbilical vein endothelium, a human vascular primary cell, with measurements taken at 24 hours after chemical dosing in a 96-well plate.BSK_4H_Eotaxin3 is an assay component measured in the BSK_4H assay. It measures Eotaxin-3 antibody related to regulation of gene expression using ELISA technology.Data from the assay component BSK_4H_Eotaxin3 was analyzed into 1 assay endpoint. This assay endpoint, BSK_4H_Eotaxin3, was analyzed with bidirectional fitting relative to DMSO as the negative control and baseline of activity. Using a type of binding reporter, gain or loss-of-signal activity can be used to understand changes in the signaling as they relate to the gene CCL26. Furthermore, this assay endpoint can be referred to as a primary readout, because this assay has produced multiple assay endpoints where this one serves a signaling function. To generalize the intended target to other relatable targets, this assay endpoint is annotated to the cytokine intended target family, where the subfamily is chemotactic factor.
The levels of cell surface (or secreted, indicated by the prefix "s") biomarker endpoints were measured by ELISA. Overt cytotoxicity to cells in confluent adherent cultures (all systems other than the BT system) was assessed by measuring total protein levels using sulforhodamine B (SRB) staining in parallel cultures at the time of biomarker measurements, indicated as SRB endpoints. For proliferation assays for adherent cell types, individual cell types are cultured at sub-confluence and relative cell numbers quantified by SRB staining at time points optimized for each system (48 h: 3C and CASM3C systems; 72 h: BT and HDF3CGF systems; 96 h: SAg system). SRB was performed by staining cells with 0.1% SRB after fixation with 10% TCA and reading wells at 560 nm.Viability and proliferation of PBMC (T cells) was quantified by Alamar Blue reduction for the SAg and BT systems. For PBMC viability (referred to as PBMC Cytotoxicity within the assay endpoint names), cells were plated (75,000/well in a 96-well plate) and then chemical samples added for 1 h before addition of activators, SEB and TSST-1 (20 ng/mL final concentration each). Cells were incubated for 90 h. Then, Alamar Blue (20 uL/well) (Invitrogen, Cat DAL1100) was added for 6 h, and the plates were read with a fluorescence microplate reader at 546/580 nm (excitation/emission). For PBMC proliferation, cells were plated and activated as above but incubated for only 16 h prior to addition of Alamar Blue. Plates were read after 6 h.

| Compound | outcome | AC50 |
| --- | --- | --- |
| CCOc1nc(C(Cl)(Cl)Cl)ns1 | inactive |  |
| Cc1cc(C)nc(Nc2ccccc2)n1 | inactive |  |
| Cc1cnc(C2=NC(C)(C(C)C)C(=O)N2)c(C(=O)O)c1 (stereo not given) | inactive |  |
| CCCCC(C#N)(Cn1cncn1)c1ccc(Cl)cc1 (stereo not given) | inactive |  |
| Clc1cccc(C(Cl)(Cl)Cl)n1 | inactive |  |
| O=C1C2CC=CCC2C(=O)N1SC(Cl)(Cl)Cl (stereo not given) | inactive |  |
| COCC(C)N(C(=O)CCl)c1c(C)csc1C (stereo not given) | inactive |  |
| Cc1nc(N(C)C)nc(OC(=O)N(C)C)c1C | inactive |  |
| CC(C)Nc1nc(Cl)nc(NC(C)C)n1 | inactive |  |
| C=C(C)CN(CC)c1c([N+](=O)[O-])cc(C(F)(F)F)cc1[N+](=O)[O-] | inactive |  |
| CN/C(=N\[N+](=O)[O-])NCc1cnc(Cl)s1 | inactive |  |
| COP(=O)(OC)O/C(C)=C/C(=O)N(C)C | inactive |  |
| CCN(CC)c1nc(C)cc(OP(=S)(OC)OC)n1 | inactive |  |
| COc1ccc(-c2ccccc2)cc1NNC(=O)OC(C)C | inactive |  |
| CCNC(=O)NC(=O)C(C#N)=NOC | inactive |  |
| N#Cc1c[nH]cc1-c1cccc2c1OC(F)(F)O2 |  | 20 µM (active) |
| CC(C)N1C(=O)N(c2ccccc2)CSC1=NC(C)(C)C |  | 31.2 µM (active) |
| COP(=S)(OC)SCn1nnc2ccccc2c1=O | inactive |  |
| CCOC(=O)C(C)OC(=O)c1cc(Oc2ccc(C(F)(F)F)cc2Cl)ccc1[N+](=O)[O-] (stereo not given) | inactive |  |
| CCOP(=S)(OCC)Oc1nc(Cl)n(C(C)C)n1 | inactive |  |

| Compound | outcome | AC50 |
| --- | --- | --- |
| CCOc1cc(C(C)(C)C)ccc1C1COC(c2c(F)cccc2F)=N1 (stereo not given) |  | 29 µM (active) |
| CC(C)N1C(=O)c2ccccc2NS1(=O)=O | inactive |  |
| CC(C)=CC1C(C(=O)OCc2coc(Cc3ccccc3)c2)C1(C)C (stereo not given) |  | 8.05 µM (active) |
| CCCCOCN(C(=O)CCl)c1c(CC)cccc1CC |  | 36.1 µM (active) |
| CCCN(CC)CC1COC2(CCC(C(C)(C)C)CC2)O1 (stereo not given) | inactive |  |
| Nc1c(Cl)c(F)nc(OCC(=O)O)c1Cl | inactive |  |
| CCCCC(O)(Cn1cncn1)c1ccc(Cl)cc1Cl (stereo not given) | inactive |  |
| N#Cc1c(Cl)cccc1Cl | inactive |  |
| CCCC(=NOCC)C1=C(O)CC(CC(C)SCC)CC1=O (stereo not given) | inactive |  |
| CC(C)(C)C(=O)C(Oc1ccc(Cl)cc1)n1cncn1 (stereo not given) | inactive |  |
| O=P(O)(O)CCCl | inactive |  |
| CCOP(=O)(OCC)Oc1nc(Cl)c(Cl)cc1Cl |  | 30.5 µM (active) |
| CC1(C)CON(Cc2ccccc2Cl)C1=O | inactive |  |
| COC(=O)N(C(=O)N1CO[C@@]2(C(=O)OC)Cc3cc(Cl)ccc3C2=N1)c1ccc(OC(F)(F)F)cc1 | inactive |  |
| COC(=O)NS(=O)(=O)c1ccc(N)cc1 | inactive |  |
| CN=C=S | inactive |  |
| CNC(=O)Oc1cccc2ccccc12 |  | 20 µM (active) |
| CC(C)C1(C)N=C(c2ncccc2C(=O)O)NC1=O (stereo not given) | inactive |  |
| CSC(=O)c1c(C(F)F)nc(C(F)(F)F)c(C(=O)SC)c1CC(C)C | inactive |  |
| CNC(=O)N(C)c1nnc(C(C)(C)C)s1 | inactive |  |

Reference: PubChem BioAssay (EPA / NIEHS)
